Among all 69,000 compounds or so, about 950 (1.4%) showed an effect of 50% or more. The list comes from a sample in which strong results are over-represented; it also holds similar structures and randomly drawn compounds.
System: Mycobacterium tuberculosis
Test: Cornell M. t heat shock assay; note: in the data most compounds retested in dose-response had high values
Assay type: functional, organism-based
Set-up: dose or concentration left out as unconfirmed

**Q.** With CCOc1ccc(C2C3=C(O)OCC3=Nc3nc(SC)nc(N)c32)cc1 (stereo not given) as the molecule, how does the “Percent Effect” value read?
**A.** 5.942%

**Q.** O=C(c1ccccn1)N1CCc2c(nc(-c3ccncc3)[nH]c2=O)C1 was tested. Which “Percent Effect” value did it give?
**A.** -10.2%

**Q.** Cl.Cl.Cn1cc(C(=O)NCc2cncc3c2CCNC3)cn1 was tested. Which “Percent Effect” value did it give?
**A.** -18.1%

**Q.** With Cc1noc(CS(=O)(=O)C(C)C(=O)N(C)c2ccccc2)n1 (stereo not given) as the molecule, how does the “Percent Effect” value read?
**A.** 6.585%

**Q.** How did the “Percent Effect” value turn out when COc1cc(N2CC[C@H]3O[C@@H](C(=O)NC4CCCC4)CC[C@H]32)ncn1.O=C(O)C(F)(F)F was run?
**A.** -0.9791%

**Q.** For O=C(O)C(F)(F)F.O=C(O)C(F)(F)F.O=C(O)C(F)(F)F.O=C1C[C@H]2[C@@H](CCN2Cc2ccccn2)N1Cc1cccnc1, which “Percent Effect” value is on record?
**A.** -6.498%

**Q.** CS(=O)(=O)CCC(=O)NC1(c2cccc(C(F)(F)F)c2)CCC1 was tested. Which “Percent Effect” value did it give?
**A.** -20.78%

**Q.** How did the “Percent Effect” value turn out when Cc1cnn(CC2CCCN2Cc2noc(-c3ccccc3)n2)c1 (stereo not given) was run?
**A.** -2.457%

**Q.** COc1cccc(S(=O)(=O)NC(=O)CCC2CCCO2)c1 (stereo not given) was tested. Which “Percent Effect” value did it give?
**A.** 15.02%

**Q.** For O=C(C[S+]([O-])Cc1cccc(Cl)c1)NC1CCCC1 (stereo not given), which “Percent Effect” value is on record?
**A.** -6.776%

**Q.** For Cl.Fc1ccccc1CNc1ccnc(C2CCNCC2)c1, which “Percent Effect” value is on record?
**A.** -7.114%

**Q.** For N#CCCN(CCC#N)C(=O)c1ccc(OCC2CC2)cc1, which “Percent Effect” value is on record?
**A.** 94.69%

**Q.** CCc1n[nH]c(C(=O)NCCn2ccnc2C)c1C was tested. Which “Percent Effect” value did it give?
**A.** -101%

**Q.** With c1ccc2c(CC3CN(Cc4nccs4)CCO3)cccc2c1 (stereo not given) as the molecule, how does the “Percent Effect” value read?
**A.** -8.986%

**Q.** Cn1nc(C2CCCN(C(=O)CO)C2)cc1O (stereo not given) was tested. Which “Percent Effect” value did it give?
**A.** 54.18%

**Q.** With O=C(NCCNc1ncccn1)Nc1cc(C(F)(F)F)c[nH]c1=O as the molecule, how does the “Percent Effect” value read?
**A.** -2.019%

**Q.** Which “Percent Effect” value does the source give for C=C1C(C)(C)[C@H]2CC[C@]1(C(=O)N1CCC(n3cc(CO)nn3)CC1)C2 here?
**A.** 11.02%

**Q.** How did the “Percent Effect” value turn out when COCc1nc2cc(NCc3ccc(CO)o3)ccc2o1 was run?
**A.** -21.34%

**Q.** Which “Percent Effect” value does the source give for CC(C)C[C@H](N)c1nnc(SCC(N)=O)o1.Cl here?
**A.** -14.25%

**Q.** How did the “Percent Effect” value turn out when O=C(O)C(F)(F)F.O=C(O)C(F)(F)F.O=C1COC2(CCN(Cc3ccncc3)CC2)CN1c1ccccc1 was run?
**A.** -2.605%

**Q.** CC(C)C(=O)N1CCC(n2nc(-c3ccco3)ccc2=O)CC1 was tested. Which “Percent Effect” value did it give?
**A.** 1.271%

**Q.** COc1ccc(OCCNCc2c(C)nn(C)c2N(C)C)cc1.Cl was tested. Which “Percent Effect” value did it give?
**A.** 36.3%

**Q.** For Fc1cnc(N2C[C@@H](OCC3CCOCC3)[C@H]3OCCC[C@H]32)nc1.O=C(O)C(F)(F)F, which “Percent Effect” value is on record?
**A.** 41.59%

**Q.** How did the “Percent Effect” value turn out when CC(CN1CCOCC1)OC(=O)c1ccccc1I.Cl (stereo not given) was run?
**A.** -19.16%

**Q.** With CCN(Cc1csc(C)n1)c1cccc(CO)c1 as the molecule, how does the “Percent Effect” value read?
**A.** -22.94%

**Q.** Which “Percent Effect” value does the source give for Cc1noc(C)c1C(=O)N1Cc2ncn(C)c2C(COCC(C)C)C1.O=C(O)C(F)(F)F (stereo not given) here?
**A.** 10.61%

**Q.** Which “Percent Effect” value does the source give for C=Cc1ccc(CN2C(=O)C3(CCNCC3)Nc3ccccc32)cc1 here?
**A.** 97.35%

**Q.** How did the “Percent Effect” value turn out when O=C(O)C(F)(F)F.O=C(c1ccco1)N1CC2(CCNCC2)c2cc(Cl)ccc21 was run?
**A.** -24.85%

**Q.** Cc1cnc(CNC(=O)[C@@]23CCO[C@@H]2CCNC3)cn1.O=C(O)C(F)(F)F was tested. Which “Percent Effect” value did it give?
**A.** 23.9%

**Q.** NCC(c1ccc(Cl)cc1)N1CCc2sccc2C1 (stereo not given) was tested. Which “Percent Effect” value did it give?
**A.** 22.77%

**Q.** For Cc1nn(C)c2c(=O)n(CC(=O)NCc3ccc(N(C)C)cc3)ccc12, which “Percent Effect” value is on record?
**A.** 2.829%

**Q.** With Cc1cc(=O)[nH]c(-n2nc(-c3ccccc3)cc2N)n1 as the molecule, how does the “Percent Effect” value read?
**A.** 105.3%

**Q.** For CC(C1CCN(Cc2ccc(N(C)C)nc2)CC1)N1CCOCC1 (stereo not given), which “Percent Effect” value is on record?
**A.** -22.49%

**Q.** COC(=O)c1ccc(CN[C@@H]2COC[C@H]2Cc2cc(C)no2)cc1.O=C(O)CC(O)(CC(=O)O)C(=O)O was tested. Which “Percent Effect” value did it give?
**A.** -21.34%

**Q.** How did the “Percent Effect” value turn out when Cc1cc(NCCCNc2cccnc2)n2nc(C)c(C)c2n1 was run?
**A.** 90.05%

**Q.** With Cc1ccc2c(c1)C1(CCNCC1)CC2OCC1CC1 (stereo not given) as the molecule, how does the “Percent Effect” value read?
**A.** 13.82%

**Q.** For Cc1cccc(C2CCCCCN2Cc2cn(C)nc2C)c1 (stereo not given), which “Percent Effect” value is on record?
**A.** 5.626%

**Q.** With N#Cc1cccc(CN2CCn3cc(Cn4cccn4)nc3C2)c1.O=C(O)C(F)(F)F.O=C(O)C(F)(F)F as the molecule, how does the “Percent Effect” value read?
**A.** -31.57%

**Q.** For CO[C@H]1C[C@@H]2CN(C(=O)c3cc4cccc(F)c4[nH]3)C[C@@H]2C1, which “Percent Effect” value is on record?
**A.** 17.75%

**Q.** How did the “Percent Effect” value turn out when Cc1cc(=O)[nH]c(-n2nc(C)c(CCC(=O)NCC(C)C)c2C)n1 was run?
**A.** 98.01%

**Q.** O=c1oc2ccccc2n1CCCN1CCCC1c1ccc(O)cc1 (stereo not given) was tested. Which “Percent Effect” value did it give?
**A.** -35.87%

**Q.** Which “Percent Effect” value does the source give for O=C(O)C(F)(F)F.O=C(O)C(F)(F)F.c1cncc(C2COC3(CCN(CC4CCOCC4)CC3)C2)c1 (stereo not given) here?
**A.** -13.27%

**Q.** With Cc1nn(C)c2nc(-c3ccccn3)nc(NCCC3CCCN3C)c12 (stereo not given) as the molecule, how does the “Percent Effect” value read?
**A.** -21.22%

**Q.** With Cc1ccc(CN(CCCn2ccnc2)Cc2[nH]cnc2C)s1.O=C(O)CC(O)(CC(=O)O)C(=O)O as the molecule, how does the “Percent Effect” value read?
**A.** -16.97%

**Q.** With Cn1cc(CN2CCCC23CCN(C(=O)c2ccccc2)CC3)cn1.O=C(O)C(F)(F)F as the molecule, how does the “Percent Effect” value read?
**A.** -27.87%

**Q.** How did the “Percent Effect” value turn out when Cc1nc(CN2CCCCC2Cn2cncn2)nc2ccccc12 (stereo not given) was run?
**A.** -16.52%

**Q.** How did the “Percent Effect” value turn out when O=C(N[C@@H]1CN(Cc2ccccc2)C[C@@H]2CCCO[C@@H]21)C1CC1.O=C(O)C(F)(F)F was run?
**A.** -8.331%

**Q.** CC(=O)N1CCN(C(=O)Cc2cnc(-c3c(Cl)cccc3Cl)s2)CC1 was tested. Which “Percent Effect” value did it give?
**A.** 3.544%

**Q.** O=C(O)C(F)(F)F.O=C(O)C(F)(F)F.OCCN1CC2(CCN(CC3CC3)CC2)c2ccccc21 was tested. Which “Percent Effect” value did it give?
**A.** -22.04%

**Q.** How did the “Percent Effect” value turn out when O=c1c2cnc(N3CCOCC3)nc2ccn1Cc1ccco1 was run?
**A.** -1.985%

**Q.** With CC(=O)Nc1nc(CN2CCCC2Cn2cc(C)cn2)cs1 (stereo not given) as the molecule, how does the “Percent Effect” value read?
**A.** 69.78%

**Q.** With CN(CCCc1cc(-c2ccc(F)cc2)n(C)n1)CC(N)=O as the molecule, how does the “Percent Effect” value read?
**A.** 51.67%

**Q.** For CS(=O)(=O)NC[C@H]1OC[C@H]2CN(Cc3ccsc3)CC[C@H]21.O=C(O)C(F)(F)F, which “Percent Effect” value is on record?
**A.** -31.27%

**Q.** Which “Percent Effect” value does the source give for COC(=O)C(NC(=O)c1ccc(NC2CC2)nc1)c1ccccc1 (stereo not given) here?
**A.** 51.61%

**Q.** For CC(C)(C#N)C(=O)Nc1nccn1Cc1ccc(Br)cc1, which “Percent Effect” value is on record?
**A.** 102.4%

**Q.** For CC1CN(CC2CCCC2)CCN1c1ccc2nncn2n1 (stereo not given), which “Percent Effect” value is on record?
**A.** 85.93%

**Q.** How did the “Percent Effect” value turn out when CN1CC2(CCN(CC3CC3)CC2)COc2ccccc2S1(=O)=O.O=C(O)C(F)(F)F was run?
**A.** -26.67%

**Q.** Cc1nc(C2(O)CCCNCC2)sc1CCOc1ccc(F)c(F)c1.Cl (stereo not given) was tested. Which “Percent Effect” value did it give?
**A.** -9.071%

**Q.** For CN(C)c1ncc(-c2cc(C(=O)NCCO)n(CC3CC3)c2)cn1.O=C(O)C(F)(F)F, which “Percent Effect” value is on record?
**A.** -4.821%

**Q.** How did the “Percent Effect” value turn out when CC(C)c1cc(NCC(O)CO)n2nccc2n1 (stereo not given) was run?
**A.** 7.568%
